Experimental findings from PubChem BioAssay are described below.

Experiment [1] is described as follows: inhibitors of TNFa-induced NFkB p65 translocation, primary screen, imaging, HUVEC, MLSMR starter and 10KST1 sets (AID 438;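 active = inhibition above 20% together with a positive visual image hit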;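 note: compound added about 3h40 before a 20 min TNFalpha stimulation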;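 for inhibition: signal is the nuclear over cytoplasmic p65 intensity ratio per well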). The settings on record: HUVEC TNFa-induced p65 nuclear translocation; cell count: measured here: nuclei count (cytotoxicity indicator), at 2.08 µM; inhibition: at 2 µM, stronger effect = higher value, 0% TNFa-plus-vehicle, 100% no-TNFa wells.
Experiment [2] can be described thus: inhibitors of mutant huntingtin aggregation, primary screen, imaging, exon1htt(103Q)mCFP cells, high-content imaging (AID 483;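 active = visual image review flags a hit and inhibition of aggregation exceeds 20%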;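 note: compound exposure lasted 3 days before fixation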;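 for nuclei count: percent of the per-plate median nuclei count of sample wells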). The following applies: exon1htt(103Q)mCFP cell line, aggregate imaging, at 2 µM; inhibition of aggregation: stronger effect = higher value; nuclei count: measured here: cell count, toxicity.
The nature of experiment [3]: inhibitors of E-selectin induction by TNFa, primary screen, imaging, HUVEC, immunofluorescence, MLSMR starter and 10KST1 sets (AID 487;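 active = visually confirmed hit in the image check and inhibition above 20%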;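 for inhibition: signal is fraction of cell area covered by stained E-selectin grains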;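 for nuclei count: 100% = median nuclei count of all wells on the same plate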). The settings on record: HUVEC TNFalpha-induced E-selectin immunofluorescence imaging, at 2 µM; inhibition: stronger effect = higher value; nuclei count: measured here: cell number, toxicity.
Experiment [4] concerns the target Voltage-gated potassium channel subunit beta-2 (Rattus norvegicus) (UniProt P62483). Kind of experiment: KvBeta enzyme negative modulators, primary screen, biochemical, NADPH fluorescence (AID 622;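 active = fluorescence slope higher than the sample average by over 3 SD, cut at about -0.22 in these data, passing the limit was not always enough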;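 note: slope of raw intensity against log time taken from 70 to 1610 s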). The following applies: recombinant KvBeta, 4-cyanobenzaldehyde reduction, at 10 µM, stronger effect = higher value.
Experiment [5] shares this target. Kind of experiment: KvBeta positive modulators, primary screen, biochemical, NADPH fluorescence (AID 623;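 active = NADPH fluorescence slope more negative than the mean of all samples by about 3 SD, 99.7% confidence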;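 note: fluorescence intensity change per second fitted from 20 to 320 s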). The following applies: Recombinant KvBeta, NADPH fluorescence decrease slope, 10 min; at 10 µM; stronger effect = lower value.
Experiment [6] addresses Alpha-2C adrenergic receptor (Homo sapiens) (UniProt P18825). Put plainly: modulators of alpha2C/GIRK thallium flux, primary screen, cell-based, HEK293 alpha2C/GIRK1/2 (AID 624;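 active = fluorescence slope after compound addition differing from the mean of all screened samples at 99.7% confidence, in either direction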;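 note: slope of fluorescence ratio to pre-addition baseline per second over 15 to 24 s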). The following applies: thallium flux BTC fluorescence, at 10 µM, actives lie on both sides.
A short description of experiment [7]: inhibitors of Sendai virus-induced IRF3 signaling, primary screen, TLR/RLR signaling modifier project, cell-based, Sendai virus stimulus, luciferase, 10K MLSCN set (AID 602276).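 Note: firefly luciferase from ISG56 promoter only with Renilla not read in this screen; 0% = Sendai virus plus DMSO and 100% = medium plus DMSO without virus.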 The following applies: HEK293 RL24 IRF3 luciferase reporter, at 10 µM, stronger effect = higher value. (Reporter assays use an easily measured gene product as a stand-in for the process of interest.)

Experiment [8] is described as follows: inhibitors of poly I:C-induced TLR3 signaling, primary screen, cell-based, poly I:C stimulus, luciferase, 10K MLSCN set (AID 602277;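 active = inhibition of the reporter signal at or above 50%; inactive = inhibition below 50%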). The following applies: HEK293-TLR3 RL24 IRF3 luciferase reporter, at 10 µM, stronger effect = higher value.

Molecules are shown by their SMILES. Active and inactive are the calls of the source.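 Rule for the calls, unless noted: active = inhibition at or above 50% at 10 µM; inactive = inhibition below 50%.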

Sequence of Voltage-gated potassium channel subunit beta-2 (Rattus norvegicus) (P62483 whole entry, looked up): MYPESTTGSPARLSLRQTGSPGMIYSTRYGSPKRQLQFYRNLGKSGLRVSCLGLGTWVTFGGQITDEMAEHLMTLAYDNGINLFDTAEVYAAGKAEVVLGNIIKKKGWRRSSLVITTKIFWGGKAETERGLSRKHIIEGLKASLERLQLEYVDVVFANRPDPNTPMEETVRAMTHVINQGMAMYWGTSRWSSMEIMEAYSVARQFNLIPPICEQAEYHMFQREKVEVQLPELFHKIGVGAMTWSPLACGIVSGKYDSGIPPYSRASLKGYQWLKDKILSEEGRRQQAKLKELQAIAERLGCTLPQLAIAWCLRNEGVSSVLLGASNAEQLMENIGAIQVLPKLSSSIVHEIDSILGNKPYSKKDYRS
Sequence of Alpha-2C adrenergic receptor (Homo sapiens) (P18825 whole entry, looked up): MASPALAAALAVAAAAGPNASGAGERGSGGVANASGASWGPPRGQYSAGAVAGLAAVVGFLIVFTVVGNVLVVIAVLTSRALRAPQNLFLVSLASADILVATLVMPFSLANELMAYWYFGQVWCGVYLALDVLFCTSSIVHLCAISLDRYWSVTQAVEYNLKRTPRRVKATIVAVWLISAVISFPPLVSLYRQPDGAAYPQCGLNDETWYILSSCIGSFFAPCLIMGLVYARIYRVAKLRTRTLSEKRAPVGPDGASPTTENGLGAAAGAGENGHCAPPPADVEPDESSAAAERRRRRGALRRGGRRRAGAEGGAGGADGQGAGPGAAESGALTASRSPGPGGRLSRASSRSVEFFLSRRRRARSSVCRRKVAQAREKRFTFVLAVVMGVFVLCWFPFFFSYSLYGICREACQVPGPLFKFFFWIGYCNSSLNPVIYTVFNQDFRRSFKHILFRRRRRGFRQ

As for `CCCCn1nnc(NC(=O)Cc2ccc(Cl)cc2)n1`, the cell count in experiment [1] was 618. The inhibition – broadly, the drop in the measured response relative to a control, in per cent – was 7.7% (inactive) in experiment [1], -66% (inactive) in experiment [3], 1.51% (inactive) in experiment [7] and 19.5% (inactive) in experiment [8]. Also, the inhibition of aggregation in experiment [2] was 23.9% (inactive). Further, the nuclei count is 91.6% in experiment [2] and 106% in experiment [3]. In addition, the fluorescence slope in experiment [4] is -0.44 (inactive). Moreover, the NADPH fluorescence slope in experiment [5] was -6.8e-05 (inactive). For the same compound, in experiment [6], the slope is 0.00393 (inactive).
`CC(=O)N1CCN(Cc2ccc(Br)s2)CC1`: the cell count in experiment [1] was 362. Moreover, the inhibition in experiment [1] was -3.4% (inactive); in experiment [3], -10.6% (inactive); in experiment [7] it was 13.6% (inactive); in experiment [8], 20.9% (inactive). Moreover, in experiment [2], the inhibition of aggregation was 2% (inactive). Moreover, the nuclei count turned out to be 114% in experiment [2] and 106% in experiment [3]. Moreover, the fluorescence slope in experiment [4] was -0.442 (inactive). For the same compound, the NADPH fluorescence slope in experiment [5] is -1.9e-05 (inactive). Also, the slope in experiment [6] is 0.00639 (inactive).
In the case of `O=C(Nc1cnn(C23CC4CC(CC(C4)C2)C3)c1)c1cnn2c(C(F)(F)F)cc(-c3ccco3)nc12`, in experiment [1], the cell count is 501. Moreover, the inhibition in experiment [1] is -8.8% (inactive); in experiment [3], -107% (inactive); in experiment [7], 8.99% (inactive); in experiment [8], -44.9% (inactive). Besides, the inhibition of aggregation in experiment [2] is -4.4% (inactive). Further, the nuclei count in experiment [2] is 108%; in experiment [3], 121%. The fluorescence slope in experiment [4] is -0.498 (inactive). The NADPH fluorescence slope in experiment [5] was -2.2e-05 (inactive). Also, the slope in experiment [6] was 0.00429 (inactive).
Take `O=S(=O)(c1cccc2nsnc12)N1CCN(c2ncccn2)CC1`: in experiment [1], the cell count was determined as 573. Also, the inhibition in experiment [1] is -15.2% (inactive); in experiment [3], -93.3% (inactive); in experiment [7] it was 12.7% (inactive); in experiment [8] it was 31.3% (inactive). The inhibition of aggregation in experiment [2] was 5.1% (inactive). For the same compound, the figures for the nuclei count in experiment [2] and in experiment [3] were 99.7% and 120%, respectively. The fluorescence slope in experiment [4] was -0.408 (inactive). Further, the NADPH fluorescence slope in experiment [5] is -4.2e-05 (inactive). Further, the slope in experiment [6] was 0.00508 (inactive).
Consider `CN=Cc1cc(-c2ccccc2)sc1O`, for which the cell count in experiment [1] was 330. The inhibition in experiment [1] was -2% (inactive); in experiment [3], -90.3% (inactive); in experiment [7] it was -23.3% (inactive); in experiment [8], -118% (inactive). The inhibition of aggregation in experiment [2] was -19.3% (inactive). In addition, the nuclei count stood at 126% in experiment [2] and 114% in experiment [3]. The fluorescence slope in experiment [4] is -0.574 (inactive). Besides, the NADPH fluorescence slope in experiment [5] was -1.5e-05 (inactive). Also, the slope in experiment [6] was 0.00861 (inactive).
With `CC1CN(C(=O)CSc2nnc(-c3ccncc3)n2-c2ccccc2)CC(C)O1` (centres undefined), the cell count in experiment [1] came out at 447. In addition, the inhibition in experiment [1] is 2.9% (inactive); in experiment [3], 71.2% (active); in experiment [7] it was 20.7% (inactive); in experiment [8], 24.3% (inactive). The inhibition of aggregation in experiment [2] is 4% (inactive). For the same compound, the nuclei count in experiment [2] was 101%; in experiment [3], 124%. For the same compound, the fluorescence slope in experiment [4] is -0.605 (inactive). The NADPH fluorescence slope in experiment [5] is 5.9e-06 (inactive). Moreover, the slope in experiment [6] was 0.00638 (inactive).
Turning to `O=C1CCCc2c1cc(C(=O)NCCCN1CCOCC1)c(=O)n2-c1ccc(Cl)cc1`, the cell count in experiment [1] was 568. For the same compound, the inhibition in experiment [1] was 2.5% (inactive); in experiment [3], -2.6% (inactive); in experiment [7] it was 10.7% (inactive); in experiment [8], 45.8% (inactive). Besides, the inhibition of aggregation in experiment [2] is 0.1% (inactive). In addition, the results for the nuclei count in experiment [2] and in experiment [3] were 99.5% and 122%, respectively. Also, in experiment [4], the fluorescence slope was -0.546 (inactive). For the same compound, the NADPH fluorescence slope in experiment [5] was -4e-05 (inactive). Besides, the slope in experiment [6] is 0.00614 (inactive).
In the case of `CCOC(=O)N1CCC(NC(=O)C2CCN(S(=O)(=O)c3cccc4cccnc34)CC2)CC1`, the cell count in experiment [1] worked out at 595. For the same compound, the inhibition was 1.8% (inactive) in experiment [1], 9.6% (inactive) in experiment [3], 12% (inactive) in experiment [7] and 35.6% (inactive) in experiment [8]. Also, the inhibition of aggregation in experiment [2] was -71.5% (inactive). For the same compound, the nuclei count in experiment [2] was found to be 11.3%; in experiment [3] it was 107%. For the same compound, the fluorescence slope in experiment [4] is -0.558 (inactive). In addition, in experiment [5], the NADPH fluorescence slope is -2.8e-05 (inactive). Moreover, the slope in experiment [6] is 0.00729 (inactive).
As to `CCc1c(C)nc2ncnn2c1N1CCC(C(=O)NCc2cccc(OC)c2)CC1`, in experiment [1], the cell count worked out at 716. Besides, the inhibition is -5.5% (inactive) in experiment [1], -34.8% (inactive) in experiment [3], 5.24% (inactive) in experiment [7] and 1.67% (inactive) in experiment [8]. The inhibition of aggregation in experiment [2] is -13.4% (inactive). Moreover, the nuclei count in experiment [2] stood at 66%; in experiment [3] it was 116%. For the same compound, the fluorescence slope in experiment [4] is -0.499 (inactive). In experiment [5], the NADPH fluorescence slope is -4.5e-05 (inactive). Besides, the slope in experiment [6] was 0.00565 (inactive).
As for `Brc1ccccc1-c1nc(-c2ccccc2)no1`, in experiment [1], the cell count came to 428. Moreover, the inhibition in experiment [1] was 2.3% (inactive); in experiment [3], -25.4% (inactive); in experiment [7], -15.5% (inactive); in experiment [8], -39.8% (inactive). Moreover, the inhibition of aggregation in experiment [2] was -23% (inactive). Further, the figures for the nuclei count in experiment [2] and in experiment [3] were 94% and 114%, respectively. In experiment [4], the fluorescence slope is -0.45 (inactive). Also, the NADPH fluorescence slope in experiment [5] is 2.8e-05 (inactive). Besides, the slope in experiment [6] was 0.00389 (inactive).
`Cc1c(C(=O)N2CCN(c3ccccc3)CC2)sc2ncnc(N3CCN(c4ccccc4)CC3)c12`: in experiment [1], the cell count is 613. Moreover, the inhibition in experiment [1] is 6.2% (inactive); in experiment [3], -70.4% (inactive); in experiment [7], 7.72% (inactive); in experiment [8], 4.87% (inactive). Further, the inhibition of aggregation in experiment [2] was 9.7% (inactive). Further, the figures for the nuclei count in experiment [2] and in experiment [3] were 107% and 127%, respectively. Also, the fluorescence slope in experiment [4] was -0.445 (inactive). Besides, the NADPH fluorescence slope in experiment [5] was -1.1e-05 (inactive). For the same compound, the slope in experiment [6] is 0.00705 (inactive).
As for `COc1ccc(N2CCN(CCCNC(=O)CC3Oc4ccc(C)cc4NC3=O)CC2)cc1` (centres undefined), the cell count in experiment [1] worked out at 581. For the same compound, the inhibition was 0.9% (inactive) in experiment [1], -40.7% (inactive) in experiment [3], 12.9% (inactive) in experiment [7] and 22.1% (inactive) in experiment [8]. In addition, the inhibition of aggregation in experiment [2] was 11.6% (inactive). Also, the nuclei count was 104% in experiment [2] and 130% in experiment [3]. Also, the fluorescence slope in experiment [4] was -0.472 (inactive). For the same compound, the NADPH fluorescence slope in experiment [5] was 1.7e-05 (inactive). The slope in experiment [6] was 0.00619 (inactive).
Regarding `Cc1ccc(C(C)n2cc(C(=O)NCCN3CCN(C)CC3)nn2)cc1` (centres undefined), the cell count in experiment [1] turned out to be 429. For the same compound, the inhibition in experiment [1] was 12.1% (inactive); in experiment [3] it was -7.3% (inactive); in experiment [7], 3.51% (inactive); in experiment [8], 7.62% (inactive). Further, the inhibition of aggregation in experiment [2] is -6.7% (inactive). The nuclei count in experiment [2] was 117%; in experiment [3], 119%. Further, the fluorescence slope in experiment [4] is -0.575 (inactive). Also, the NADPH fluorescence slope in experiment [5] was -1.3e-05 (inactive). In addition, the slope in experiment [6] is 0.00588 (inactive).
Regarding `Cc1c(C(=O)OC2CCCCC2)[nH]c2c1C(=O)CC(C)(C)C2`, the cell count in experiment [1] was 342. In addition, the inhibition is -8.9% (inactive) in experiment [1], 14.6% (inactive) in experiment [3], -3% (inactive) in experiment [7] and -13.3% (inactive) in experiment [8]. Besides, in experiment [2], the inhibition of aggregation is -22% (inactive). In addition, the nuclei count in experiment [2] is 108%; in experiment [3] it was 68.9%. In experiment [4], the fluorescence slope was -0.407 (inactive). In addition, the NADPH fluorescence slope in experiment [5] was -9.3e-06 (inactive). Further, in experiment [6], the slope is 0.00193 (inactive).
